Screens as filed in PubChem.
FEN1 inhibitor – blocks human flap endonuclease 1 | P39748 | Recombinant FEN1 flap cleavage, fluorescence, 15 min | Potency, µM (series often up to 114 µM), for inactives: top-dose activity change, negative = inhibition, most hits filed as inhibitors | actives 0.35% (n = 390,000); further: on the % scale 0 is the no-effect control and ±100 the full control effect; nearly all actives have a fitted effect of over 65% in size
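Enzyme 10 nM, 15 min RT preincubation with compound; start with substrate 50 nM final; reads at 0 and 15 min; qHTS titration, four-parameter Hill fit.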
WRN inhibitor – WRN helicase (human) inhibition; AID 651768; Q14191; actives 0.46% (n = 360,000); WRN helicase unwinding, fluorescent forked duplex, kinetic; Potency, µM (top dose mostly 114 µM), without a hit: at the highest dose activity change, negative = inhibition, hits mostly inhibitors; further: on the % scale 0 is the no-effect control and ±100 the full control effect; nearly all actives have a fitted effect of over 55% in size
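Kinetic red-fluorescence monitoring (525/598 nm) tracks WRN helicase activity after 100 nM fluorophore-quencher forked duplex and 2 mM ATP are added to 20 nM enzyme pretreated 15 min at room temperature with compound.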
POLK inh – blocks human DNA polymerase kappa activity; Q9UBT6; purified Pol kappa, fluorescent DNA synthesis assay, 10 min; Potency, µM (highest dose often 107 µM), without a hit: top-dose activity, negative = inhibition, hits mostly inhibitors; actives 0.53% (n = 400,000); AID 588579; further: on the % scale 0 is the no-effect control and ±100 the full control effect
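Kinetic fluorescence screen: compound preincubated 15 min RT with 10 nM enzyme; 50 nM substrate (final) initiates; reads at 0/10 min.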
Pol eta inh – DNA polymerase eta (human) inhibition. Q9Y253. AID 588591. actives 1.2% (n = 390,000). Potency, µM (highest dose often 114 µM), for the others: at the top dose activity change, negative = inhibition, most hits filed as inhibitors. recombinant Pol eta, fluorescent DNA replication assay; further: on the % scale 0 is the no-effect control and ±100 the full control effect
Target sequence (Q9Y253 whole entry, looked up): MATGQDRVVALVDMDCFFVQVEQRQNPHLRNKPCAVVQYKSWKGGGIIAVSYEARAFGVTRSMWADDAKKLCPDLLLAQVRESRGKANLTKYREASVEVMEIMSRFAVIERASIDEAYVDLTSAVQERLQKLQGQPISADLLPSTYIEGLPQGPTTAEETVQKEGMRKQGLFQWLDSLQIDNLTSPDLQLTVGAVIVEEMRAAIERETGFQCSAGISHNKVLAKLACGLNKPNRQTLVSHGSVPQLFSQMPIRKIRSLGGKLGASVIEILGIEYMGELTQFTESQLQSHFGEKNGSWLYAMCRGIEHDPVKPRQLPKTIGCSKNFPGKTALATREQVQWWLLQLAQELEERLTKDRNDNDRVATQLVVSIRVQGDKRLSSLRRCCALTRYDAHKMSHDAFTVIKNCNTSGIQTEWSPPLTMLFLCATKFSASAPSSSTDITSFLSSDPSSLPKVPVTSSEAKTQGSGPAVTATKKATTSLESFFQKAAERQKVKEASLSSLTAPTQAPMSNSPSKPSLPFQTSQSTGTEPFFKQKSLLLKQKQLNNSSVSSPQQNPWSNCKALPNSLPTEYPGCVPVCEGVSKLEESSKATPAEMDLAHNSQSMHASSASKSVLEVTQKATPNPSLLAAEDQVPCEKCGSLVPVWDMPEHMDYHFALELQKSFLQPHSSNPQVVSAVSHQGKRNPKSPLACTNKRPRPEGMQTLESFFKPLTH
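Fluorescent replication assay: 50 nM final substrate added after a 15 min room-temperature compound preincubation with 10 nM enzyme. Signal taken at 0 min and again at 10 min.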
Pol beta inh – blocks human DNA polymerase beta activity. Pol beta primer extension/strand displacement, fluorescence kinetic. actives 1.3% (n = 340,000). Potency, µM (highest dose often 114 µM), inactives show at the highest dose activity change, negative = inhibition, usual class: inhibitors. P06746; further: on the % scale 0 is the no-effect control and ±100 the full control effect
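Curves were derived by four-parameter Hill fits of normalized qHTS data. The kinetic fluorescent primer-extension read was taken at 0 and 10 min after 50 nM substrate, following a 15 min room-temperature preincubation of 10 nM enzyme with compounds.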
POLI inh – inhibitors of human DNA polymerase iota; Pol iota fluorescent replication assay, 10 min; actives 1% (n = 390,000); Potency, µM (doses to about 115 µM), for inactives: at the top dose activity, negative = inhibition, usual class: inhibitors
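Fluorescent replication assay read twice, at 0 min and 10 min after adding 50 nM (final) substrate. Enzyme (10 nM) and compounds were first incubated 15 min at room temperature; enzyme-free buffer wells were negative controls.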
Numbers without * were called inactive; [ ] = another dose, or the depositor's remark. Only some compounds are listed: those with a hit (about 2.4% of all), similar ones and a draw of the others. The call rests on the fitted dose curve; in most records, active means well fitted curve in the direction sought with a large enough effect; inconclusive means small, poorly fitted or top-dose-only effect, or another doubt; inactive means no such curve, though single readings can be large; an effect the other way counts as inactive or inconclusive. Potency means the concentration at half of the fitted maximal effect.

Results for O=C1C(=O)c2c(ccc3ccccc23)-c2ccccc21 ?
FEN1 inhibitor: -18%; WRN inhibitor: -10%[11.6 µM]; POLK inh: -1%; Pol eta inh: 7.9µM*; POLI inh: 54%

What do the screens show for `Cc1ccccc1NC(=O)CN1C(=O)S/C(=C\c2ccc(-c3cccc(C(=O)O)c3C)o2)C1=O`?
FEN1 inhibitor: -13%; WRN inhibitor: -11%[57.1 µM]; POLK inh: inconclusive; Pol eta inh: inconclusive; Pol beta inh: 35µM*; POLI inh: inconclusive

How did COC(=O)c1[nH]c2c(c1C)C(=O)CC(c1cccc(OC)c1)C2 (configuration not stated) do in these assays?
FEN1 inhibitor: -1%; WRN inhibitor: -15%; POLK inh: -22%; Pol eta inh: -5%; Pol beta inh: 45µM*; POLI inh: inconclusive

How did Cn1c(=O)n(-c2ccc3c(c2)OCO3)c2nc(-c3ccccc3)nc(C(N)=O)c21 do in these assays?
FEN1 inhibitor: -1%; POLK inh: -26%; Pol eta inh: inconclusive; Pol beta inh: 6.3µM*; POLI inh: -7%

Results for O=[N+]([O-])c1cc(/C=N\Nc2nccs2)ccc1O ?
Pol beta inh: 4µM*

What do the screens show for `O=C(Nc1cccc(S(=O)(=O)Nc2ccccc2F)c1)c1ccc2ccccc2n1`?
FEN1 inhibitor: inconclusive; WRN inhibitor: -23%; POLK inh: -11%; Pol eta inh: -4%; Pol beta inh: 4%; POLI inh: inconclusive

Results for CN(C)c1ccc(/C=C/c2ccnc3ccc4ccccc4c23)cc1 ?
FEN1 inhibitor: 11µM*; POLK inh: 28µM*; POLI inh: inconclusive

Results for COc1ccc(S(=O)(=O)NCCC(=O)NC2CCCCC2C)cc1[N+](=O)[O-] (configuration not stated) ?
FEN1 inhibitor: -13%; WRN inhibitor: -6%[11.6 µM]; POLK inh: -21%; Pol eta inh: -18%; POLI inh: 50µM*

How did COC(=O)CCc1ccc(O)cc1 do in these assays?
FEN1 inhibitor: 0%; WRN inhibitor: -7%; POLK inh: 1%; Pol eta inh: 2%; Pol beta inh: 26%; POLI inh: 8%

How did Cc1ccc2nc(/C(C#N)=C\c3cc(C)n(-c4cccc([N+](=O)[O-])c4)c3C)[nH]c2c1 do in these assays?
FEN1 inhibitor: -7%; WRN inhibitor: -12%; POLK inh: -12%; Pol eta inh: -7%; Pol beta inh: -1%; POLI inh: -8%[58.9 µM]

Results for O=C(O)c1ccccc1-c1ccc(/C=C2\SC(=O)N(c3ccccc3)C2=O)o1 ?
FEN1 inhibitor: -14%; WRN inhibitor: -6%[11.6 µM]; POLK inh: -24%; Pol eta inh: inconclusive; Pol beta inh: inconclusive; POLI inh: inconclusive

Results for COc1ccc[n+](CC(=O)c2ccc(F)cc2)c1 ?
FEN1 inhibitor: 0%; POLK inh: -8%; POLI inh: 11%

Results for O=C(/C(=N/N=C/c1ccc(O)c(O)c1O)c1ccccc1)c1ccccc1 ?
FEN1 inhibitor: inconclusive; WRN inhibitor: -31%; POLK inh: -32%; Pol eta inh: inconclusive; Pol beta inh: 3.5µM*; POLI inh: 18µM*

What do the screens show for `COc1ccc(NC(=O)Nc2cccs2)cn1`?
FEN1 inhibitor: 12%; WRN inhibitor: 5%; POLK inh: -13%; Pol eta inh: -14%; Pol beta inh: 19%; POLI inh: 39%

What do the screens show for `CCCC1Nc2ccc(C(=O)O)cc2C2C=CCC12` (configuration not stated)?
FEN1 inhibitor: inconclusive; WRN inhibitor: inconclusive; POLK inh: 35µM*; Pol eta inh: 8.9µM*; Pol beta inh: 35µM*; POLI inh: 18µM*

What do the screens show for `CC(=O)c1cccc(NC(=O)COC(=O)c2ccc(S(C)(=O)=O)c([N+](=O)[O-])c2)c1`?
FEN1 inhibitor: -15%; WRN inhibitor: -24%[57.1 µM]; POLK inh: -5%; Pol eta inh: 79µM*; Pol beta inh: 10%; POLI inh: inconclusive

What do the screens show for `CCN1c2ccccc2-c2nc(SCC(=O)Nc3ccc(C)c(Cl)c3)ncc2S1(=O)=O`?
FEN1 inhibitor: -10%; POLK inh: -7%; Pol eta inh: -23%; Pol beta inh: -6%; POLI inh: 16%

Results for CCS(=O)(=O)N1CCc2cc(C(=O)NCc3ccccc3)ccc21 ?
FEN1 inhibitor: -8%; POLK inh: -5%; Pol eta inh: -4%; Pol beta inh: 0%; POLI inh: 1%

Results for O=C(CSc1nnc(-c2ccc(S(=O)(=O)N3CCCC3)cc2)o1)NCc1ccco1 ?
FEN1 inhibitor: 13%; WRN inhibitor: -26%; POLK inh: inconclusive; Pol eta inh: inconclusive; Pol beta inh: 25µM*; POLI inh: 89µM*

How did O=C(NCCN1CCN(C(=O)NC2CCCCC2)CC1)NC1CCCCC1 do in these assays?
FEN1 inhibitor: 5%; WRN inhibitor: 7%; POLK inh: 0%; Pol eta inh: 1%; Pol beta inh: -1%; POLI inh: -1%

How did Nc1ccc(/C=C2\C=Cc3ccccc32)cc1 do in these assays?
FEN1 inhibitor: -22%; POLK inh: -8%; POLI inh: 10%

How did CC(=O)Nc1cccc(OCC(=O)Nc2sccc2C(N)=O)c1 do in these assays?
FEN1 inhibitor: -18%; WRN inhibitor: -2%[11.6 µM]; POLK inh: -31%; Pol eta inh: inconclusive; Pol beta inh: 0%; POLI inh: 50µM*

How did CCc1ccc(NC(=O)CCNS(=O)(=O)c2ccc3c(c2)oc(=O)n3C)cc1 do in these assays?
FEN1 inhibitor: -7%; POLK inh: -24%; Pol eta inh: -22%; Pol beta inh: -24%; POLI inh: 24%

How did COc1cccc(C2Nc3ccc4ccccc4c3C3=C2C(=O)CCC3)c1O (configuration not stated) do in these assays?
FEN1 inhibitor: 8%; WRN inhibitor: 11%; POLK inh: 1%; Pol eta inh: -12%; Pol beta inh: 89µM*; POLI inh: 155%

Results for COc1ccc(-c2nc3cc(NC(=O)Cc4ccc(Cl)cc4)ccc3o2)cc1OC ?
FEN1 inhibitor: -18%; POLK inh: -3%; Pol eta inh: -20%; Pol beta inh: inconclusive; POLI inh: 12%

How did N#C/C(=C/c1ccco1)c1nc2ccccc2s1 do in these assays?
FEN1 inhibitor: -1%; WRN inhibitor: -1%; POLK inh: -10%; Pol eta inh: -15%; Pol beta inh: -11%; POLI inh: 20%

How did C[C@@H]1CN([C@H](C)CO)C(=O)CCCn2cc(nn2)CO[C@H]1CN(C)C(=O)Nc1ccc(-c2cccs2)cc1 do in these assays?
WRN inhibitor: 2%; Pol eta inh: -1%

What do the screens show for `O=C(C[n+]1ccccc1)Nc1c(Cl)cc(Cl)cc1Cl`?
FEN1 inhibitor: -12%; WRN inhibitor: -2%; POLK inh: -11%; Pol eta inh: -12%; Pol beta inh: 8.9µM*; POLI inh: 23%

What do the screens show for `C=CCOC(=O)C(=O)/C=C/c1ccc2c(c1)Cc1ccccc1-2`?
FEN1 inhibitor: -7%; WRN inhibitor: -22%; POLK inh: -6%; Pol eta inh: 3%; Pol beta inh: 8%; POLI inh: 13µM*

How did O=C(O)C(Cc1ccccc1)N1C(=O)/C(=C/c2cccc3ccccc23)SC1=S (configuration not stated) do in these assays?
Pol beta inh: 32µM*
